The panel holds about 83,000 compounds, 20% with a hit somewhere; the sample as a whole holds those more often.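 Growth was measured after 48 h exposure to one concentration of compound in 96-well plates. Values under 10 count as active.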 Unmarked numbers belong to inactive results. Active and inactive are the calls of the source.
tested on: CAKI-1 renal; experiment: NCI-60 one-dose screen, 48 h (100 = growth as untreated, 0 = no growth, -100 = all killed); conditions: 10 µM
Procedure: Growth inhibition of the CAKI-1 human tumor cell line is measured as a screen for anti-cancer activity. Cells are grown in 96 well plates and exposed to the test compound for 48 hours. Compounds are tested at a single concentration, which is 10^-5 M for most compounds. The reported endpoint is percent growth (GI% or GIPRCNT), where numbers from 0 - 100% represent growth inhibition, and numbers from -100% - 0 represent cell death. For example, a value of 40 represents 60% growth inhibition. A value of 0 means no net growth occurred over the course of the experiment. A value of -40 indicates 40% of cells at the beginning of the experiment died by the end of the experiment. A value of -100 means all cells are dead at the end of the experiment.
NCI-60 Human Tumor Cell Lines Screen was performed using the standard one-dose NCI protocol, which is described in more detail at https://dtp.cancer.gov/discovery_development/nci-60/default.htm.
Compounds with GIPRCNT values below 10 were considered active. Activity score was based on GIPRCNT using the following formula: […]
Score is 0 for GIPRCNT values of 100 or above, 50 for GIPRCNT values of 0, and 100 for GIPRCNT values of -100.

| SMILES | growth |
| --- | --- |
| Cc1cc(OCCO)cc(C)c1Cl | 115% |
| COc1cc(C2c3cc4c(cc3C3OC(=O)C2C3CO)OCO4)cc(OC)c1OC (stereo not given) | 37.4% |
| CN(C)c1ccc2nc3ccc(=N)cc-3sc2c1 | 68.3% |
| COCCOCCCl | 98.8% |
| Oc1ccc(O)cc1 | 97.9% |
| COC(=O)/C=C\C(=O)OC | 112% |
| O=C(c1ccc(O)cc1)c1ccc(O)cc1 | 110% |
| OC1OC(COC(c2ccccc2)(c2ccccc2)c2ccccc2)C(O)C(O)C1O (stereo not given) | 96.5% |
| CN(C)Cc1cc(C(C)(C)CC(C)(C)C)ccc1O | 90.7% |
| CCCCC(O)c1ccccc1 (stereo not given) | 99.7% |
| NCCCN | 98.3% |
| COc1cc2c3c(n(C)c(=O)c2cc1OC)-c1cc2c(cc1C3=O)OCO2 | 24.3% |
| O=C(O)CCCc1ccccc1 | 108% |
| CC1(O)OC(COc2ccc(Cl)cc2)COC1O (stereo not given) | 90.1% |
| C[C@@H](c1ccccc1)[C@@H](C(=O)O)c1ccccc1 | 99.1% |
| c1ccc(CN2COc3c(ccc4c3OCN(Cc3ccccc3)C4)C2)cc1 | 7.65% (active) |
| O=C(Cc1nc2ccc([N+](=O)[O-])cc2nc1CC(=O)c1ccccc1)c1ccccc1 | 62.9% |
| CC(=O)CC(=O)N(C)C | 88.3% |
| CC1(C)S(=O)(=O)OCCOS1(=O)=O | 93.9% |
| O=C1OC[C@H]2[C@H](c3ccc(O)c(O)c3)c3cc(O)c(O)cc3C[C@H]12 | 136% |

| SMILES | growth |
| --- | --- |
| CCN(CC)CCCC(C)Nc1ccnc(/C=C/c2ccc(Cl)cc2)c1 (stereo not given) | 18.1% |
| C[N+](C)(C)C(=O)c1ccccc1 | 99.9% |
| O=C(Nc1cc(-c2ccccc2)[nH]n1)c1ccc(Cl)cc1 | 76.3% |
| CCc1ccc(/C(C#N)=C/C=C/c2ccccc2)cc1 | 53.7% |
| CC[N+](C)(CC)CCO | 94% |
| O=C1C=C(O)C(=O)C=C1O | 97.4% |
| CCOC(=O)C1=C(C)NC(=O)NC1c1cccs1 (stereo not given) | 103% |
| CCC(C#N)(CC)c1ccccc1 | 113% |
| O=[N+]([O-])c1ccc(Sc2ccncn2)c([N+](=O)[O-])c1 | 39.7% |
| NC(=S)N/N=C/c1ccc(N)cc1 | 101% |
| O=C(NN=C1CCCCC1)C(=O)NN=C1CCCCC1 | 110% |
| CN(C)C(C)(C)CC(C)(C)C | 101% |
| O=[N+]([O-])c1ccc(Cl)c(S(=O)(=O)O)c1 | 106% |
| CCOC(=O)c1cc(/C=C/c2cccc(Cl)c2)on1 | 91.3% |
| CCCCCCCO | 110% |
| Sc1ccc(Nc2c3ccccc3nc3ccccc23)cc1 | 92.2% |
| O=C(Cc1ccc(OCc2ccccc2)cc1)NCc1ccc2c(c1)OCO2 | 32.5% |
| O=C(O)c1ccnc(Br)c1 | 97.8% |
| O=C1NC(=O)C2C(=O)NC(=O)C1C21CCc2ccccc21 (stereo not given) | 77.7% |
| COc1cc([C@@H]2c3cc4c(cc3[C@H](O)[C@H]3COC(=O)[C@H]23)OCO4)cc(OC)c1OC | 26.9% |

Source: PubChem BioAssay (NCI)
